Data as given in PubChem BioAssay (NCI).
The panel holds about 79,000 compounds, 15% with a hit somewhere; the sample as a whole holds those more often. Values without a mark were called inactive. Calls of active or inactive are those of the source. Rule as the data show it: active = growth inhibition above about 70%; inactive = the rest.

How the values were obtained:
[1] = NCI Yeast Anticancer Drug Screen. Data for the rad50 strain (AID 155);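 also: 0% = growth of vehicle-only cultures of the same strain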; settings: S. cerevisiae rad50 strain growth inhibition, stronger effect = higher value
Summary of the method: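 Genetically altered yeast (DNA repair pathway); compound treatment; growth inhibition vs vehicle ctrl.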

[2] = NCI Yeast Anticancer Drug Screen. Data for the mec2-1 strain (AID 157); settings: S. cerevisiae mec2-1 strain, stronger effect = higher value
Summary of the method: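 Yeast mec2-1 mutant treated with compound. Readout: growth inhibition vs vehicle controls.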

[3] = NCI Yeast Anticancer Drug Screen. Data for the sgs1 mgt1 strain (AID 161);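 also: 0% = growth of cultures given vehicle only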; settings: S. cerevisiae sgs1 mgt1 strain, stronger effect = higher value
Summary of the method: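 Genetically altered yeast, compound exposure, growth inhibition relative to vehicle.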

[4] = NCI Yeast Anticancer Drug Screen. Data for the cln2 rad14 strain (AID 165);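 also: 0% = growth equal to vehicle treated cultures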; settings: S. cerevisiae cln2 rad14 strain, stronger effect = higher value
Summary of the method: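 cln2 rad14 yeast strain; compound exposure; growth inhibition read vs vehicle controls.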

[5] = NCI Yeast Anticancer Drug Screen. Data for the bub3 strain (AID 167); settings: S. cerevisiae bub3 mutant strain, stronger effect = higher value
Summary of the method: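 Yeast carrying a defined mutation is treated with each compound, and growth is compared with that of vehicle-exposed cells to give inhibition.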

[6] = NCI Yeast Anticancer Drug Screen. Data for the mlh1 rad18 strain (AID 175); settings: S. cerevisiae mlh1 rad18 strain growth inhibition, stronger effect = higher value
Summary of the method: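 Yeast w/ defined DNA-repair lesions; compound exposure; growth vs vehicle controls → % inhibition.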

[7] = at 5.0 µM (retest, dose inferred, filed as 0.5)
[8] = at 50.0 µM (retest, dose inferred, filed as 5.0)

Structure (SMILES) | growth inhibition [1, 7] | growth inhibition [1, 8] | growth inhibition ([1]; at 50.0 µM) | growth inhibition [2, 7] | growth inhibition [2, 8] | growth inhibition ([2]; at 50.0 µM) | growth inhibition [3, 7] [%] | growth inhibition [3, 8] | growth inhibition ([3]; at 50.0 µM) | growth inhibition [4, 7] | growth inhibition [4, 8] | growth inhibition ([4]; at 50.0 µM) | growth inhibition [5, 7] [%] | growth inhibition [5, 8] | growth inhibition ([5]; at 50.0 µM) | growth inhibition [6, 7] | growth inhibition [6, 8] | growth inhibition ([6]; at 50.0 µM)
COc1ccc(CC2c3cc4c(cc3CCN2C)OCO4)c(C=O)c1OC (stereo unspecified) | -2% | -4% | 82% (active) | -1% | -1% | 86.7% (active) | -1 | -3% | 83.3% (active) | -4% | -11% | 84.7% (active) | -2 | 1% | 57.3% | -2% | -4% | -38.8%
OC(C1CCCC1=N/N=C1/CCCC1C(O)(C(F)(F)Cl)C(F)(F)Cl)(C(F)(F)Cl)C(F)(F)Cl (stereo unspecified) | -2% | 22% | 86.3% (active) | -2% | 25% | 89.3% (active) | -4 | 7% | 90.9% (active) | 1% | 26% | 88.8% (active) | 0 | 11% | 91.8% (active) | -3% | 33% | 92% (active)
C=C(CN(C)C)C(=O)c1ccccc1 | -5% | 4% | 56.6% | 8% | 41% | 65% | 8 | 17% | 56% | -26% | 12% | 9.55% | -20 | 19% | 77.7% (active) | -4% | 17% | 74.8% (active)
O=C1Nc2c(ccc(Cl)c2I)C1=O | -28% | 97% (active) | 92.2% (active) | -3% | 99% (active) | 94.3% (active) | -13 | 70% (active) | 92.3% (active) | 9% | 98% (active) | 91.2% (active) | -5 | 98% (active) | 91.6% (active) | -27% | 99% (active) | 91.7% (active)
CCOC(=O)Nc1nc2ccc(Cn3cccc3)cc2[nH]1 | 25% | 31% | 17.8% | 19% | 22% | -12.5% | 24 | 24% | 10.9% | 33% | 24% | 6.05% | 22 | 24% | -1.9% | 25% | 23% | -0.95%
COc1cccc2c1C(=O)c1c(O)c3c(c(O)c1C2=O)C[C@@](O)(C(O)CO)C[C@@H]3OC1CC(N(Cc2ccccc2)Cc2ccccc2)C(O)C(C)O1 (stereo partly specified) | 45% | 98% (active) | 86.8% (active) | 13% | 98% (active) | 85.8% (active) | 29 | 98% (active) | 65.6% | 18% | 97% (active) | 45.1% | 20 | 98% (active) | 62% | 50% | 97% (active) | 84% (active)
COc1ccccc1NC(=O)CC(=O)N1N=C(c2ccccc2)C(N=Nc2ccc(Cl)cc2)C1=O (stereo unspecified) | 20% | 20% | -5.1% | 21% | 21% | 0.6% | 25 | 25% | -2% | 12% | 12% | -41.2% | 15 | 15% | 1% | 6% | 6% | -8.05%
Cc1ccc(O)c(C(C)(C)c2ccccc2)c1 | -8% | 77% (active) | 99.5% (active) | -5% | 94% (active) | 99.8% (active) | -9 | 43% | 99.7% (active) | -6% | 90% (active) | 98.7% (active) | -49 | 95% (active) | 99.5% (active) | -10% | 94% (active) | 99.3% (active)
O=C(/C(=C\c1ccccc1)c1ccccc1)c1ccc(Br)cc1 | 7% | -9% | 10.2% | 3% | 4% | -16.2% | 4 | 5% | 24.6% | 0% | -8% | 47.1% | 1 | 9% | 11.8% | -8% | 2% | 17.4%
COc1ccc(/C=C/c2ccnc3ccccc23)cc1OC | 17% | 96% (active) | 86.4% (active) | 2% | 97% (active) | 90.9% (active) | 9 | 98% (active) | 87.9% (active) | 6% | 89% (active) | 83.7% (active) | -8 | 98% (active) | 82.5% (active) | 11% | 96% (active) | 84.9% (active)
O/N=C(/Cc1ccccc1)c1ccc2c(c1)OCO2 | -4% | 6% | -9.8% | -14% | -11% | 4.9% | -18 | 3% | -2.4% | -6% | 17% | 8.6% | 6 | 29% | 15.1% | -19% | 10% | 2.95%
CC(CCCOC(c1ccccc1)(c1ccccc1)c1ccccc1)OC(=O)Nc1ccccc1 (stereo unspecified) | 85% (active) | 85% (active) | 83.9% (active) | 81% (active) | 81% (active) | 85.8% (active) | 63 | 63% | 84% (active) | 92% (active) | 92% (active) | 83% (active) | 69 | 69% | 79.7% (active) | 93% (active) | 93% (active) | 81.5% (active)
